Results from PubChem BioAssay (NCATS).
Results filed as inconclusive are left out. Active and inactive are the calls of the source. Calls follow the shape of the dose curve; as a rule, active = well fitted curve in the direction sought with a large enough effect; inconclusive = small, poorly fitted or top-dose-only effect, or another doubt; inactive = no such curve, though single readings can be large; an effect the other way counts as inactive or inconclusive.

What was measured:
[1] = Quantitative High-Throughput drug screen in 47 multiple myeloma cell lines against the NCATS MIPE library collection: INA6_PLB cell viability assay (AID 1918965; also: nearly all actives have a fitted effect of over 55% in size)
Outline: (§1)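 Myeloma cell lines, 500 cells per well, exposed to MIPE 4.0 library compounds for 48 h at 37C, 5% CO2. Viability from ATP by CellTiter-Glo luminescence; normalised to DMSO (100%) and media-only (0%) wells.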

[2] = Quantitative High-Throughput drug screen in 47 multiple myeloma cell lines against the NCATS MIPE library collection: JJN3_DSMZ cell viability assay (AID 1918966; also: nearly all actives have a fitted effect of over 50% in size)
Outline: (§2)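 CellTiter-Glo luminescence (ATP) after 48 h compound exposure, 37C/5% CO2; 500 cells/well; MIPE 4.0 approved/investigational drugs pinned in; DMSO = 100%, media only = 0% viability.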

[3] = Quantitative High-Throughput drug screen in 47 multiple myeloma cell lines against the NCATS MIPE library collection: H1112_PLB cell viability assay (AID 1918967; also: nearly all actives have a fitted effect of over 30% in size)
Outline: as §2

[4] = Quantitative High-Throughput drug screen in 47 multiple myeloma cell lines against the NCATS MIPE library collection: Karpas25_ECACC cell viability assay (AID 1918968; also: nearly all actives have a fitted effect of over 35% in size)
Outline: as §2

[5] = Quantitative High-Throughput drug screen in 47 multiple myeloma cell lines against the NCATS MIPE library collection: KMS27_JCRB cell viability assay (AID 1918970); conditions: KMS27 myeloma cells, CellTiter-Glo ATP viability, 48 h; viability (% of DMSO): at 45.8 µM (top of the series); also: nearly all actives have a fitted effect of over 30% in size
Outline: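 CellTiter-Glo luminescence after 48 h drug exposure at 37 °C; 500 cells/well, 1536-well format, pin-tool compound addition; DMSO = 100%, media-only = 0% viability.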

[6] = Quantitative High-Throughput drug screen in 47 multiple myeloma cell lines against the NCATS MIPE library collection: KMS12BM_JCRB cell viability assay (AID 1918971); also: nearly all actives have a fitted effect of over 35% in size
Outline: (§3)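 Approved and investigational drugs from MIPE 4.0 were added by pin tool to 500 cells per well. After 48 hours at 37C, ATP-based CellTiter-Glo luminescence indicated remaining viability.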

[7] = Quantitative High-Throughput drug screen in 47 multiple myeloma cell lines against the NCATS MIPE library collection: KMS12PE_JCRB cell viability assay (AID 1918972); also: nearly all actives have a fitted effect of over 30% in size
Outline: as §1

[8] = Quantitative High-Throughput drug screen in 47 multiple myeloma cell lines against the NCATS MIPE library collection: KMS26_JCRB cell viability assay (AID 1918975); also: nearly all actives have a fitted effect of over 45% in size
Outline: as §3

[9] = Quantitative High-Throughput drug screen in 47 multiple myeloma cell lines against the NCATS MIPE library collection: MMM1_PLB cell viability assay (AID 1918976); also: nearly all actives have a fitted effect of over 35% in size
Outline: (§4)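 500 cells/well per myeloma line exposed to pinned MIPE 4.0 compounds for 48 h at 37 °C, 5% CO2. Viability read as ATP by CellTiter-Glo luminescence, normalised to DMSO-only (100%) and media-only (0%) wells.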

[10] = Quantitative High-Throughput drug screen in 47 multiple myeloma cell lines against the NCATS MIPE library collection: MOLP8_DSMZ cell viability assay (AID 1918977); also: nearly all actives have a fitted effect of over 45% in size
Outline: as §4

[11] = Quantitative High-Throughput drug screen in 47 multiple myeloma cell lines against the NCATS MIPE library collection: NCIH929_DSMZ cell viability assay (AID 1918978); also: nearly all actives have a fitted effect of over 35% in size
Outline: as §4

[12] = Quantitative High-Throughput drug screen in 47 multiple myeloma cell lines against the NCATS MIPE library collection: OCIMY1_PLB cell viability assay (AID 1918979); also: nearly all actives have a fitted effect of over 35% in size
Outline: as §4

[13] = Quantitative High-Throughput drug screen in 47 multiple myeloma cell lines against the NCATS MIPE library collection: MM1S_ATCC cell viability assay (AID 1918980); also: nearly all actives have a fitted effect of over 45% in size
Outline: as §4

[14] = Quantitative High-Throughput drug screen in 47 multiple myeloma cell lines against the NCATS MIPE library collection: MM1R_ATCC cell viability assay (AID 1918981); also: nearly all actives have a fitted effect of over 35% in size
Outline: as §4

[15] = Quantitative High-Throughput drug screen in 47 multiple myeloma cell lines against the NCATS MIPE library collection: KMS28PE_JCRB cell viability assay (AID 1918983); also: nearly all actives have a fitted effect of over 35% in size
Outline: as §4

[16] = Quantitative High-Throughput drug screen in 47 multiple myeloma cell lines against the NCATS MIPE library collection: L363_DSMZ cell viability assay (AID 1918984); also: nearly all actives have a fitted effect of over 40% in size
Outline: as §4

[17] = Quantitative High-Throughput drug screen in 47 multiple myeloma cell lines against the NCATS MIPE library collection: KMS34_JCRB cell viability assay (AID 1918985); also: nearly all actives have a fitted effect of over 40% in size
Outline: as §4

[18] = Quantitative High-Throughput drug screen in 47 multiple myeloma cell lines against the NCATS MIPE library collection: LP1_DSMZ cell viability assay (AID 1918982); also: nearly all actives have a fitted effect of over 35% in size
Outline: as §4

[19] = Quantitative High-Throughput drug screen in 47 multiple myeloma cell lines against the NCATS MIPE library collection: KMS20_JCRB cell viability assay (AID 1918973); also: nearly all actives have a fitted effect of over 45% in size
Outline: as §2

[20] = Quantitative High-Throughput drug screen in 47 multiple myeloma cell lines against the NCATS MIPE library collection: KMS21BM_JCRB cell viability assay (AID 1918974); conditions: ATP luminescence, 48 h; viability: at 45.8 µM (top of the series)
Outline: as §2
Potency is read from the fitted curve at half-maximal effect.

Compound | Potency [1] | Potency [2] | Potency [3] | Potency [4] | Potency [5] | Potency [6] | Potency [7] | Potency [8] | Potency [9] | Potency [10] | Potency [11] | Potency [12] | Potency [13] | Potency [14] | Potency [15] | Potency [16] | Potency [17] | Potency [18] | Potency [19] | Potency [20]
CC(C)C[C@H](NC(=O)CNC(=O)c1cc(Cl)ccc1Cl)B1OC(=O)CC(CC(=O)O)(C(=O)O)O1 (some centres not stated) | 0.0332 µM (active) | 0.0743 µM (active) | 0.0662 µM (active) | 0.0296 µM (active) | 0.0833 µM (active) | 0.0833 µM (active) | 0.0469 µM (active) | 0.0935 µM (active) | 6.62 µM (active) | 0.0469 µM (active) | 0.0332 µM (active) | 0.059 µM (active) | 0.0418 µM (active) | 0.0296 µM (active) | 0.0526 µM (active) | 0.0833 µM (active) | 0.0469 µM (active) |  |  | 
COc1ccnc2[nH]cc(C(=O)C(=O)N3CCN(C(=O)c4ccccc4)C[C@@H]3C)c12 | inactive | 13.2 µM (active) | inactive | inactive | inactive | inactive | inactive | inactive |  | inactive | inactive | inactive | inactive | inactive | inactive |  |  | inactive |  | 
C=C1C(=O)O[C@H]2[C@@H]1CCC(C)=CCC[C@@]1(C)O[C@@H]21 | 0.935 µM (active) | 7.43 µM (active) | 4.18 µM (active) | 1.05 µM (active) | 9.35 µM (active) | 8.33 µM (active) |  | 3.72 µM (active) |  |  | 2.96 µM (active) | 5.26 µM (active) | 5.9 µM (active) | 3.72 µM (active) | 7.43 µM (active) | 9.35 µM (active) |  | 5.9 µM (active) | 1.66 µM (active) | 
COc1ccc([C@@H]2CNC(=O)C2)cc1OC1CCCC1 | 9.35 µM (active) | inactive | 2.96 µM (active) | 3.32 µM (active) | 26.4 µM (active) | inactive |  |  |  |  | 4.18 µM (active) | inactive | 0.743 µM (active) | inactive |  |  |  | inactive | 3.72 µM (active) | 
O=C(Nc1cccc(Nc2ncc(Br)c(NCCc3cnc[nH]3)n2)c1)N1CCCC1 | 0.743 µM (active) | 11.8 µM (active) | 9.35 µM (active) | 5.9 µM (active) | inactive | 18.7 µM (active) |  | 10.5 µM (active) |  | 6.62 µM (active) |  |  | 18.7 µM (active) | 14.8 µM (active) | 14.8 µM (active) | inactive | 2.96 µM (active) | 20.9 µM (active) | 5.9 µM (active) | 
COc1cc(N2CCC(C(N)=O)CC2)ccc1Nc1nc(N)c(Cl)c(Nc2ccccc2S(=O)(=O)C(C)C)n1 | 7.43 µM (active) | 0.105 µM (active) | 0.148 µM (active) | 0.235 µM (active) | 0.264 µM (active) | 2.64 µM (active) |  | 1.87 µM (active) |  |  | 0.0935 µM (active) |  | 0.743 µM (active) | 1.18 µM (active) | 0.743 µM (active) | 0.0148 µM (active) | 2.96 µM (active) |  | 0.001 µM (active) | 
Cc1cc(Nc2ncc3c(n2)N(C)C(=O)N(c2cc(NC(=O)c4cccc(C(F)(F)F)c4)ccc2C)C3)n(C)n1 | 0.469 µM (active) | 1.32 µM (active) | 2.64 µM (active) | 0.372 µM (active) | 1.87 µM (active) | 0.526 µM (active) | 1.05 µM (active) | 5.9 µM (active) |  | 0.296 µM (active) | 1.05 µM (active) |  | 0.935 µM (active) | 1.32 µM (active) | 1.32 µM (active) | 1.32 µM (active) |  |  |  | 
O=C1NCCc2[nH]c(-c3ccncc3)cc21 | 1.32 µM (active) | 2.09 µM (active) | 4.18 µM (active) | 2.96 µM (active) |  | 3.72 µM (active) | 6.62 µM (active) | 3.32 µM (active) | 16.6 µM (active) |  | 2.64 µM (active) | 5.9 µM (active) | 3.72 µM (active) | 2.64 µM (active) | 4.69 µM (active) | 2.35 µM (active) | 5.26 µM (active) | 4.18 µM (active) | 2.64 µM (active) | 
Nc1nc(N)c2nc(-c3cccc(O)c3)c(-c3cccc(O)c3)nc2n1 | 2.35 µM (active) | 18.7 µM (active) | 7.43 µM (active) | 4.69 µM (active) |  |  | 13.2 µM (active) |  |  | 26.4 µM (active) | 4.18 µM (active) |  | 14.8 µM (active) | 18.7 µM (active) | 26.4 µM (active) | 3.72 µM (active) | 14.8 µM (active) | 23.5 µM (active) | 7.43 µM (active) | 7.43 µM (active)
Cc1cnc(Nc2ccc(N3CCN(C)CC3)cc2)nc1Nc1cccc(S(=O)(=O)NC(C)(C)C)c1 | 0.418 µM (active) | 2.96 µM (active) | 5.9 µM (active) | 1.66 µM (active) |  | 2.64 µM (active) | 1.66 µM (active) | 6.62 µM (active) | 2.96 µM (active) | 2.09 µM (active) | 2.35 µM (active) |  | 3.32 µM (active) | 5.26 µM (active) | 7.43 µM (active) | 3.72 µM (active) | 2.35 µM (active) | 5.26 µM (active) | 7.43 µM (active) | 0.148 µM (active)
